Each compound was assayed against T1, Aspartate--tRNA(Asp/Asn) ligase (Mycobacterium tuberculosis (strain ATCC 25618 / H37Rv)) (UniProt P9WFW3) (assay: Assay for Asp RNA synthetase-1 from Mycobacterium tuberculosis). Details: 30 µM.
T1 sequence (whole entry): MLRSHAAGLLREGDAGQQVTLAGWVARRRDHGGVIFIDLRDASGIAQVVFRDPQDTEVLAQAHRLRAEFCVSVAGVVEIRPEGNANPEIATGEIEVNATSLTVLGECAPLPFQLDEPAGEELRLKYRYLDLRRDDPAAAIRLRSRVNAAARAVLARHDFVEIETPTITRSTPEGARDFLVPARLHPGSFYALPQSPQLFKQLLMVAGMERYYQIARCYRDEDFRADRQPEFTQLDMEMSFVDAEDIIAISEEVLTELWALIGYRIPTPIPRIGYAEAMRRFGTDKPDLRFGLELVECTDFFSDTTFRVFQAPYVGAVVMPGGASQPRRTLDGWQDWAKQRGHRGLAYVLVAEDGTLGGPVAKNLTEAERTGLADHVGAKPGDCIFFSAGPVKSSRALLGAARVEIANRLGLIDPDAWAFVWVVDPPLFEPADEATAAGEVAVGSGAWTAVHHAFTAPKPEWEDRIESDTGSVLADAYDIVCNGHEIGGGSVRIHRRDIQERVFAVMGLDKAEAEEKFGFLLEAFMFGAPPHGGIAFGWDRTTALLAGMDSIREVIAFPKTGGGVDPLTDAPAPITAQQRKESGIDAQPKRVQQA
Type: functional
Set-up: scale not given: direction of the effect not stated beside the values
Work on `COc1ccccc1OC1(C(=O)O)CCN(c2nccnc2C)CC1` yielded a Percent Effect of 1.09%.
`Cc1ccc(N2CC3(COCCN(Cc4cccnc4)C3)OCC2=O)s1` (stereo not given) showed a Percent Effect of 10.1%.
With `Cc1cc(C(=O)NCc2ccc(N3CCCC(C(N)=O)C3)cc2)[nH]n1` (stereo not given) the Percent Effect was -3.98%.
`Cc1oc(C)c(C(=O)NCc2cccnc2N(C)C)c1C` showed a Percent Effect of -2.01%.
Work on `CNC(=O)c1cc2c(nc1NCC1CC1)CCN(S(=O)(=O)C1CC1)CC2` yielded a Percent Effect of 7.68%.
With `CNc1oc(-c2cc(S(=O)(=O)N3CCCCCC3)c(C)o2)nc1C#N` the Percent Effect was 2.56%.
Work on `CC(C)Oc1cc(N2C[C@@H](C)O[C@@H](C)C2)nc(N)n1` yielded a Percent Effect of -0.457%.
`Cc1nccc([C@H]2C[C@@H]3CCN(S(=O)(=O)N(C)C)C[C@H]3O2)n1` was tested, and the Percent Effect was 1.71%.
Compound `CNC(=O)c1cc2c(nc1NCC(C)C)CCN(S(=O)(=O)C1CC1)CC2` has a Percent Effect of -2.58%.
With `Cc1ccc(C)c(C(NC(=O)C(C)(C)C)c2cccnc2)c1` (stereo not given) the Percent Effect was -1.21%.
Work on `CC(Cn1ccnc1)NC(=O)NCCNC(=O)C(C)C` (stereo not given) yielded a Percent Effect of 1.08%.
In the case of `c1ccc(CCN2CCOC(Cn3cccn3)C2)nc1` (stereo not given), the Percent Effect is reported as -0.259%.
For `CN(Cc1nc2c(cnn2C)c(=O)[nH]1)Cc1ccc(F)cc1F`, the Percent Effect was -2.26%.
`Cc1cc(CN2CCCC2Cn2cncn2)no1` (stereo not given) showed a Percent Effect of -4.72%.
`COc1ccccc1CN1CC[C@H]2C[C@@H](C(=O)N3CCCC3)O[C@H]2C1` showed a Percent Effect of 0.335%.
For `O=C(CO[C@@H]1CC[C@H]2[C@H]1OCCN2CC1CCOCC1)N1CCCC1`, the Percent Effect was 0.943%.
In the case of `CC(C)NC(=O)[C@@H]1C[C@H](N)CN1C(=O)c1cc2c([nH]c1=O)CCCC2`, the Percent Effect is reported as 2.4%.
`CN1CCCC(Cc2cncc(C(=O)NCC3CC3)c2)C1` (stereo not given) was tested, and the Percent Effect was -1.03%.
Compound `Cc1cc2n(n1)CC(CNCc1cnn(-c3ccccc3)c1)CN2` (stereo not given) has a Percent Effect of -1.15%.
Work on `Cn1cc(Br)c(=O)c(NS(=O)(=O)c2cc(F)ccc2Cl)c1` yielded a Percent Effect of -1.26%.
`CCCn1[nH]cc/c1=N\C(=O)CN1CCOC(Cn2cc(C)cn2)C1` (stereo not given) showed a Percent Effect of -3.84%.
With `c1csc(CN2CCOCC3(CCN(C4CCOCC4)C3)C2)n1` (stereo not given) the Percent Effect was 9.2%.
With `CS(=O)(=O)NCCCN1CCCCC1c1cc2ccccc2[nH]1` (stereo not given) the Percent Effect was -1.17%.
`Cc1nc(C)n(CC2CCCN2Cc2nc(-c3cccs3)no2)n1` (stereo not given) was tested, and the Percent Effect was -2.77%.
With `CN(C)C(=O)[C@H]1C[C@@H]2CCN(C3CCOCC3)C[C@H]2O1` the Percent Effect was -3.87%.
`Cc1cccc(NC2CCN(C(=O)Nc3cc(C)on3)CC2)n1` showed a Percent Effect of -5.71%.
Compound `CC(=O)N1CCN(Cc2nnc(C(C)(C)C)o2)CC1` has a Percent Effect of 3.25%.
For `Cn1cnc2c(N3CCCC3)nc(C3CCNCC3)cc21`, the Percent Effect was 3.17%.
For `CN1[C@@H](C(=O)NCC2CC2)C[C@@H]2CN(Cc3ccco3)C[C@@H]21`, the Percent Effect was 2.69%.
Compound `COc1ccccc1-c1cc(C(F)(F)F)c2c(C)nn(CC(=O)O)c2n1` has a Percent Effect of 3.1%.
For `O=C(NCC1CC1)[C@H]1C[C@H]2OCC[C@H]2N(Cc2ccoc2)C1`, the Percent Effect was 2.61%.
`CC(=O)N1CCN(S(=O)(=O)c2ccc(C)c(F)c2)CC1` gave a Percent Effect of -1.95%.
Work on `O=C1CN(Cc2ccc(-c3ccccc3C(=O)O)cc2)CCN1` yielded a Percent Effect of 5.6%.
In the case of `CCc1cc(O)nc(C2CCCN2C(=O)c2cccnc2)n1` (stereo not given), the Percent Effect is reported as 2.54%.
`CCNC(=O)c1ncn2c1CN(C)S(=O)(=O)c1ccccc1-2` gave a Percent Effect of -3.46%.
`Cc1cccc2c1cnn2CCCNC(=O)C(C)C` was tested, and the Percent Effect was 11.8%.
Compound `CCS(=O)(=O)N1CCc2c(cccc2NC(=O)NCCOC)C1` has a Percent Effect of 5.42%.
Work on `CC(C)[C@H](NC(=O)NC1CCS(=O)(=O)C1)C(=O)NCc1cccnc1` (stereo not given in full) yielded a Percent Effect of -2.09%.
`Cc1cc(O)c(OCC(=O)/N=c2\[nH]cc(C)s2)cn1` was tested, and the Percent Effect was -2.4%.
In the case of `CCOc1ccccc1-c1noc(CN2CCCC(O)C2)n1` (stereo not given), the Percent Effect is reported as -5.33%.

Each compound was assayed against Shiga toxin 2 (Escherichia coli O157:H7) (UniProt P09385+P09386) (assay: E. coli 0.157:H7 Shiga Toxin SOP - stx2 screening assay). Details: 30 µM.
Type: functional
Set-up: scale not given: direction of the effect not stated beside the values
Compound `COc1ccccc1OC1(C(=O)O)CCN(c2nccnc2C)CC1` has a Percent Effect of -3.46%.
For `Cc1ccc(N2CC3(COCCN(Cc4cccnc4)C3)OCC2=O)s1` (stereo not given), the Percent Effect was -4.57%.
With `Cc1cc(C(=O)NCc2ccc(N3CCCC(C(N)=O)C3)cc2)[nH]n1` (stereo not given) the Percent Effect was -16.8%.
With `Cc1oc(C)c(C(=O)NCc2cccnc2N(C)C)c1C` the Percent Effect was 35.3%.
`CNC(=O)c1cc2c(nc1NCC1CC1)CCN(S(=O)(=O)C1CC1)CC2` gave a Percent Effect of -5.47%.
`CNc1oc(-c2cc(S(=O)(=O)N3CCCCCC3)c(C)o2)nc1C#N` was tested, and the Percent Effect was -18.8%.
`CC(C)Oc1cc(N2C[C@@H](C)O[C@@H](C)C2)nc(N)n1` showed a Percent Effect of 0.94%.
For `Cc1nccc([C@H]2C[C@@H]3CCN(S(=O)(=O)N(C)C)C[C@H]3O2)n1`, the Percent Effect was 6.66%.
For `CNC(=O)c1cc2c(nc1NCC(C)C)CCN(S(=O)(=O)C1CC1)CC2`, the Percent Effect was 1.28%.
Compound `Cc1ccc(C)c(C(NC(=O)C(C)(C)C)c2cccnc2)c1` (stereo not given) has a Percent Effect of 1.8%.
In the case of `CC(Cn1ccnc1)NC(=O)NCCNC(=O)C(C)C` (stereo not given), the Percent Effect is reported as 11.8%.
`c1ccc(CCN2CCOC(Cn3cccn3)C2)nc1` (stereo not given) gave a Percent Effect of 0.927%.
`CN(Cc1nc2c(cnn2C)c(=O)[nH]1)Cc1ccc(F)cc1F` was tested, and the Percent Effect was -10.7%.
For `Cc1cc(CN2CCCC2Cn2cncn2)no1` (stereo not given), the Percent Effect was -0.0947%.
`COc1ccccc1CN1CC[C@H]2C[C@@H](C(=O)N3CCCC3)O[C@H]2C1` gave a Percent Effect of -13.2%.
`O=C(CO[C@@H]1CC[C@H]2[C@H]1OCCN2CC1CCOCC1)N1CCCC1` gave a Percent Effect of -4.47%.
`CC(C)NC(=O)[C@@H]1C[C@H](N)CN1C(=O)c1cc2c([nH]c1=O)CCCC2` gave a Percent Effect of -1.55%.
For `CN1CCCC(Cc2cncc(C(=O)NCC3CC3)c2)C1` (stereo not given), the Percent Effect was 2.18%.
`Cc1cc2n(n1)CC(CNCc1cnn(-c3ccccc3)c1)CN2` (stereo not given) was tested, and the Percent Effect was 7.05%.
For `Cn1cc(Br)c(=O)c(NS(=O)(=O)c2cc(F)ccc2Cl)c1`, the Percent Effect was 16.3%.
Compound `CCCn1[nH]cc/c1=N\C(=O)CN1CCOC(Cn2cc(C)cn2)C1` (stereo not given) has a Percent Effect of 8.34%.
`c1csc(CN2CCOCC3(CCN(C4CCOCC4)C3)C2)n1` (stereo not given) showed a Percent Effect of -7.95%.
Compound `CS(=O)(=O)NCCCN1CCCCC1c1cc2ccccc2[nH]1` (stereo not given) has a Percent Effect of -11.8%.
`Cc1nc(C)n(CC2CCCN2Cc2nc(-c3cccs3)no2)n1` (stereo not given) gave a Percent Effect of 29.7%.
`CN(C)C(=O)[C@H]1C[C@@H]2CCN(C3CCOCC3)C[C@H]2O1` gave a Percent Effect of -13.4%.
For `Cc1cccc(NC2CCN(C(=O)Nc3cc(C)on3)CC2)n1`, the Percent Effect was -63.5%.
In the case of `CC(=O)N1CCN(Cc2nnc(C(C)(C)C)o2)CC1`, the Percent Effect is reported as -4.69%.
`Cn1cnc2c(N3CCCC3)nc(C3CCNCC3)cc21` was tested, and the Percent Effect was -31.9%.
For `CN1[C@@H](C(=O)NCC2CC2)C[C@@H]2CN(Cc3ccco3)C[C@@H]21`, the Percent Effect was -1.45%.
In the case of `COc1ccccc1-c1cc(C(F)(F)F)c2c(C)nn(CC(=O)O)c2n1`, the Percent Effect is reported as -13.7%.
For `O=C(NCC1CC1)[C@H]1C[C@H]2OCC[C@H]2N(Cc2ccoc2)C1`, the Percent Effect was -11.8%.
For `CC(=O)N1CCN(S(=O)(=O)c2ccc(C)c(F)c2)CC1`, the Percent Effect was -12.2%.
With `O=C1CN(Cc2ccc(-c3ccccc3C(=O)O)cc2)CCN1` the Percent Effect was 43.1%.
In the case of `CCc1cc(O)nc(C2CCCN2C(=O)c2cccnc2)n1` (stereo not given), the Percent Effect is reported as 2.33%.
Compound `CCNC(=O)c1ncn2c1CN(C)S(=O)(=O)c1ccccc1-2` has a Percent Effect of -5.52%.
In the case of `Cc1cccc2c1cnn2CCCNC(=O)C(C)C`, the Percent Effect is reported as -9.88%.
`CCS(=O)(=O)N1CCc2c(cccc2NC(=O)NCCOC)C1` showed a Percent Effect of 6.78%.
Compound `CC(C)[C@H](NC(=O)NC1CCS(=O)(=O)C1)C(=O)NCc1cccnc1` (stereo not given in full) has a Percent Effect of -28.7%.
For `Cc1cc(O)c(OCC(=O)/N=c2\[nH]cc(C)s2)cn1`, the Percent Effect was -6.58%.
In the case of `CCOc1ccccc1-c1noc(CN2CCCC(O)C2)n1` (stereo not given), the Percent Effect is reported as 2.11%.

— ChEMBL document CHEMBL3988442, “University of Dundee, Small-Polar-MMV Screening Library” (2021)
